PubChem BioAssay AID1240 (Sanford-Burnham Center for Chemical Genomics, 2008)
The whole screen tested about 50,000 compounds, of which about 800 (1.6%) showed an effect of 50% or more. This excerpt belongs to a sample that is enriched for strong results.

Target: Bcl-2-like protein 10 (Homo sapiens) (UniProt Q9HD36)
Assay: TR3 peptide-Bcl-B binding displacers, biochemical primary FP assay, phenotype converters (AID 1240);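 note: 0% = Bcl-B with tracer peptide and DMSO and 100% = tracer peptide lacking Bcl-B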
Conditions: GST-Bcl-B / FITC-TR3 peptide fluorescence polarization; stronger effect = higher value; compound at 3.75 mg/L

Bcl-2-like protein 10 (Homo sapiens), sequence (Q9HD36 whole entry, looked up): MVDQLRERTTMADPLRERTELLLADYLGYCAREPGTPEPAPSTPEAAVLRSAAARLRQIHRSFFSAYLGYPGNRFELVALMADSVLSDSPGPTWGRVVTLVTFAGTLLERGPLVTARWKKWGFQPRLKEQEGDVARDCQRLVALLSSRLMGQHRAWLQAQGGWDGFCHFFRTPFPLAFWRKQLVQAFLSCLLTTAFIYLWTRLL

Row | SMILES | displacement [%]
1 | COc1cc(Br)cc(/C=C(\C#N)C(=O)NC2CCCCC2)c1O | -5.3
2 | CNc1ccc2[nH]nc3c2c1C(=O)c1ccccc1-3 | 173
3 | CCOc1ccc(C(=O)Nc2cccc3nsnc23)cc1Br | 78.2
4 | O=C(Oc1ccc2ccccc2c1)c1cc([N+](=O)[O-])ccc1Cl | -0.9
5 | Cc1cc(C(=O)NC2CCSC2=O)ccc1[N+](=O)[O-] (stereo not drawn) | -2.7
6 | O=C(O)/C=C\C(=O)Nc1ccccc1SC(F)(F)F | 9.3
7 | CC(=O)N(C1=C(N2CCCCC2)C(=O)c2ccccc2C1=O)c1ccc(C)cc1 | 11.1
8 | N#C/C(=C/c1ccccc1)C(=O)Nc1ccc(Cl)c(Cl)c1 | 1.5
9 | COc1ccccc1-n1cnc2cc(NC(C)=O)ccc21 | 14.7
10 | CN1C(=O)/C(=C\c2cn(Cc3ccccc3)c3ccccc23)SC1=S | 8.3
11 | CCOC(=O)C12CC3CC(CC(C3)C1)C2 | -12.2
12 | COc1cc2c(NCc3ccco3)cc(O)c(CC(=O)Nc3ccc(Cl)cc3)c2cc1OC | 13
13 | O=C(Nc1ccc(-c2nc3ncccc3o2)cc1)c1cccc(OCc2ccccc2)c1 | 110
14 | CCOC(=O)C1=C(C)N=c2s/c(=C\c3ccc(OC)c(OC)c3OC)c(=O)n2C1c1ccc(Cl)cc1 (stereo not drawn) | 152
15 | O=Cc1cn(-c2ccccc2)nc1-c1ccc(Cl)cc1 | 7.5
16 | Cc1ccc(C(=O)N2CCC(C(N)=O)CC2)cc1[N+](=O)[O-] | -0.2
17 | O=C(c1ccc([N+](=O)[O-])cc1)N1CCN(c2nc(-c3ccccc3)c3cc(Cl)ccc3n2)CC1 | 17.5
18 | CCOC(=O)c1cc(C#N)c(SCc2ccccc2)[nH]c1=O | -2.6
19 | Cc1ccc(N2C(=O)NC(=O)/C(=C\c3ccc(N(C)C)o3)C2=O)cc1 | -134
20 | Cc1cccc(OCCOc2ccccc2/C=C2/SC(=S)N(C)C2=O)c1 | -0.4
21 | O=C(CSc1nc(-c2ccccc2)c(-c2ccccc2)o1)Nc1ccccc1 | -4.2
22 | COc1ccc(-n2nc3cc(C)c(NC(=O)c4ccco4)cc3n2)cc1 | 5.1
23 | COc1ccc(C2CC(C(F)(F)F)n3ncc(C(=O)Nc4ccc(F)cc4F)c3N2)cc1OC (stereo not drawn) | -1.7
24 | CC1=C(C(=O)OC(C)C)C(c2ccccc2Cl)C2=C(CCCC2=O)N1 (stereo not drawn) | 0
25 | O=c1/c(=C\c2ccc(OCc3cccc4ccccc34)cc2)sc2nc3ccccc3n12 | 11.6
26 | COc1cccc(-c2csc(/C(C#N)=C/c3sccc3C)n2)c1 | -8.9
27 | C=CCN1C(=O)/C(=C\c2ccc(C(=O)OC)cc2)SC1=S | 7.8
28 | COc1ccc(CN=Cc2c(O)n(-c3ccc(OC)cc3)c(=O)[nH]c2=O)cc1 | -3.4
